The full ranking holds about 81,000 sequences; the median of “one-hybrid fitness for binding NBS DNA” is about -0.1, and the highest 2% start at about 0.36. The sample as a whole holds a higher share of the highest values than the screen did.
B1: Caulobacter ParB omega fusion; a variant is named by its letters at X, in order, B8GW30 (parent)
chain: MESVVVGEPGMSEGRRGLGRGLSALLGEVDAAPAQAPGEQLGGSREAPIEILQRNPDQPRRTFREEDLEDLSNSIREKGVLQPILVRPSPDTAGEYQIVAGERAWRAAQRAGLKTVPIMVRELDDLAVLEIGIIENVQRADLNVLEEALSYKVLMEKFERTQENIAQTIGKSXSHVANXMRLLXLPDEVQSYLVSGELTAXHARAIAAAADPVALAKQIIEGGLSVRETEALARKAPNLSAGKSKGGRPPRVKDTDTQALESDLSSVLGLDVSIDHRGSTGTLTITYATLEQLDDLCNRLTRGI

Variants of: B1
Assay: one-hybrid fitness for binding NBS DNA (the Noc-binding site; scaled: cognate 1, non-cognate 0); higher = stronger binding
Conditions: with NBS DNA site
Outline: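 Fitness here means the log change in variant-to-wild-type read ratio between plasmids sequenced before and after selection. That scale was set so cognate equals 1 and non-cognate equals 0. The selection was a bacterial one-hybrid screen of Caulobacter ParB libraries, four specificity codons randomised, in E. coli USO carrying a HIS3 reporter with the site 19 bp from the promoter, grown 48 hours at 37°C on M9-minus-histidine with 0.1 mM IPTG and 5 mM 3-AT.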

Row | Variant | one-hybrid fitness for binding NBS DNA
1 | QCKP | 0.332
2 | QTKP | 0.41
3 | QTKN | 0.56
4 | MGCR | ≤ 0.2
5 | YYNE | ≤ 0.2
6 | KRKG | 0.234
7 | SVHI | ≤ 0.2
8 | PNPM | ≤ 0.2
9 | QAHH | ≤ 0.2
10 | QLHS | 0.373
11 | QLHN | ≤ 0.2
12 | QHHD | ≤ 0.2
13 | QAHN | ≤ 0.2
14 | QMHD | ≤ 0.2
15 | QHHS | 0.386
16 | QHHH | 0.214
17 | QLHD | ≤ 0.2
18 | QMHH | 0.221
19 | QAHS | 0.398
20 | QMHS | 0.451
21 | HRHV | ≤ 0.2
22 | IEST | ≤ 0.2
23 | VWYL | ≤ 0.2
24 | EEFL | ≤ 0.2
25 | ILLI | ≤ 0.2

Row | Variant | one-hybrid fitness for binding NBS DNA
26 | QSHH | ≤ 0.2
27 | QSHN | ≤ 0.2
28 | QPHS | ≤ 0.2
29 | QCHS | 0.502
30 | QIHS | 0.281
31 | QSHS | 0.381
32 | CANC | ≤ 0.2
33 | RDTV | ≤ 0.2
34 | RSTY | ≤ 0.2
35 | RRTD | ≤ 0.2
36 | RRTY | 0.378
37 | RCTY | ≤ 0.2
38 | RRTS | 0.661
39 | RRTN | 0.339
40 | RRTP | ≤ 0.2
41 | RRTH | 0.509
42 | RCTH | 0.237
43 | SLHR | ≤ 0.2
44 | ENTM | ≤ 0.2
45 | LGQD | ≤ 0.2
46 | KSNT | ≤ 0.2
47 | PNLF | ≤ 0.2
48 | YVMG | ≤ 0.2
49 | DWYR | ≤ 0.2
50 | LYTY | ≤ 0.2

Row | Variant | one-hybrid fitness for binding NBS DNA
51 | QAAG | ≤ 0.2
52 | APTR | ≤ 0.2
53 | RCHH | 0.219
54 | PNAR | ≤ 0.2
55 | IYLD | ≤ 0.2
56 | QRCF | 0.275
57 | QCCC | ≤ 0.2
58 | QRCN | 0.397
59 | QSCM | ≤ 0.2
60 | QRCC | 0.389
61 | QRCG | 0.343
62 | QCCM | ≤ 0.2
63 | QSCC | ≤ 0.2
64 | QRCE | 0.223
65 | QCCN | ≤ 0.2
66 | QRCH | 0.52
67 | QRCM | 0.397
68 | LFGC | ≤ 0.2
69 | DFND | ≤ 0.2
70 | HHDK | ≤ 0.2
71 | NKRM | ≤ 0.2
72 | EPHG | ≤ 0.2
73 | TMRV | ≤ 0.2
74 | KINT | ≤ 0.2
75 | AVTK | ≤ 0.2

Row | Variant | one-hybrid fitness for binding NBS DNA
76 | QSFM | ≤ 0.2
77 | YMRR | ≤ 0.2
78 | QGHN | ≤ 0.2
79 | AHIF | ≤ 0.2
80 | DQPR | ≤ 0.2
81 | VTFK | ≤ 0.2
82 | PKYY | ≤ 0.2
83 | QRCS | 0.693
84 | QSCQ | ≤ 0.2
85 | QRCQ | 0.382
86 | QRCP | 0.249
87 | QRCD | 0.237
88 | ALAT | ≤ 0.2
89 | THPT | ≤ 0.2
90 | QSKI | 0.314
91 | QRKI | 0.52
92 | QPKI | ≤ 0.2
93 | QTFI | ≤ 0.2
94 | QRPI | ≤ 0.2
95 | QTVI | ≤ 0.2
96 | QTKI | 0.468
97 | QCKI | 0.405
98 | QRVI | ≤ 0.2
